D1 agonist = agonists of human D1 dopamine receptor; P21728; 1% of 360,000 active; HEK293 T-REx D1 cells, calcium flux, agonist mode; activation, % at 2 µM; in the data active = activation above about 30%
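Agonism was scored from calcium flux recorded over 180 s (1 read/s) after pintool compound addition, following a 10-cycle baseline. Cells were inducible force-coupled HEK293 TREx D1, plated overnight at 30 C and loaded with no-wash calcium dye.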
DRD3 antagonist = D3 dopamine receptor (human) antagonism; max response, negative = inhibition, %; P35462; D3R cells, DiscoveRx beta-arrestin luminescence, antagonist mode; active compounds read low; AID 652054; 2.5% of 360,000 active; in the data active = max response below about -50%; inconclusive = no clear call, values can overlap the other calls
Target sequence (P35462 whole entry, looked up): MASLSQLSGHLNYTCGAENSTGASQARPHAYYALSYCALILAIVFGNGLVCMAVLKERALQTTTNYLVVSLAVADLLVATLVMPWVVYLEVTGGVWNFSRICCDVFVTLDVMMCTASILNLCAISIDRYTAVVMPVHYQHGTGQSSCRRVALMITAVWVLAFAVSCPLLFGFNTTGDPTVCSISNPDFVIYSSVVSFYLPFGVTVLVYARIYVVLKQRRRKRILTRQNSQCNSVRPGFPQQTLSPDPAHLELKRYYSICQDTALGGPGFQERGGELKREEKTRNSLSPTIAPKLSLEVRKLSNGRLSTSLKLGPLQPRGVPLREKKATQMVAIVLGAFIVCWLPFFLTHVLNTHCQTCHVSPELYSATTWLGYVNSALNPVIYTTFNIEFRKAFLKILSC
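Cells plated overnight at 1500 cells/well, then exposed to library compounds with dopamine controls for 90 minutes at 37 degrees C. DiscoveRx reagent added for 30–60 minutes at room temperature; luminescence read, quantitative HTS format.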
D1 antag = antagonists of human D1 dopamine receptor. AID 504652. activity change, negative = inhibition, % at 10 µM. P21728. HEK293 TREx D1 cells, calcium flux, dopamine EC80; active compounds read low. 3.2% of 360,000 active; in the data active = activity change below about -30%
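Allosteric or orthosteric antagonism assessed as attenuation of the calcium response to EC80 dopamine, added 180 s after compound, in induced HEK293 Trex D1 cells loaded with no-wash calcium dye.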
DRD3 agonist = D3 dopamine receptor (human) agonism; P35462; D3R DiscoveRx beta-arrestin cells, luminescence, 90 min; max activation, %; 0.58% of 410,000 active; AID 652048; in the data active = max activation above about 30%
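Agonist mode: compounds and dopamine controls were applied to plated cells for 90 min at 37 degrees C after an overnight attachment at 1500 cells/well. Luminescent read-out followed 30 - 60 minutes at room temperature with DiscoveRx detection reagent.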
D1 PAM = human D1 dopamine receptor positive modulation; HEK293 TREx D1 cells, calcium flux, dopamine EC20 potentiation; potentiation, % at 10 µM; 0.036% of 360,000 active; AID 504651; in the data active = potentiation above about 30%
Of the large screens only hits and unclear results are named; the others gave an inactive call; ! = not confirmed by another sample. Compounds with a hit are over-represented: about 6% of the library has one in this group of screens.

CC1(C(=O)NCc2ccc(C(F)(F)F)cc2)CCN1Cc1cc2ccccc2o1 (stereo not drawn)	none (no result: D1 agonist, D1 antag, D1 PAM)
Cn1nnnc1Sc1ncnc2scc(-c3cccc([N+](=O)[O-])c3)c12	none (no result: DRD3 antagonist, DRD3 agonist)
O=S(=O)(NCc1ccc(Cl)cc1)c1cccc2cccnc12	none
CCOc1ccc(NC(=O)c2cc3cc(C)ccc3n2C)cc1	D1 antag -56 (no result: DRD3 antagonist)
COC(=O)CSc1nc(N2CCOCC2)c2c(c1C#N)CC(C)(C)N(C)C2	DRD3 antagonist -53
Cc1onc(-c2ccccc2)c1C(=O)OCC(=O)Nc1ccccc1	none
COC(=O)CN1C(=S)N(c2ccc(OC)cc2)C(=O)/C1=C/c1ccc(OC)cc1	none
CCOc1ccc(CNc2ccc(N3CCOCC3)c(C(=O)O)c2)cc1	D1 antag -56
COc1cccc(OCc2nc(-c3ccc(Br)o3)no2)c1	none
CSc1nn(Cc2ccc(Br)cc2)c(N(C(C)=O)C(C)=O)c1S(=O)(=O)c1ccccc1	none (no result: DRD3 antagonist)
COCCNC(=S)Nc1cc(OC)c(OC)cc1C#N	DRD3 antagonist -51
COc1cccc(NC(=O)CSc2nc3ccccc3c(=O)n2C)c1	D1 agonist 50
Cc1ccc(C(=O)/C=C/Nc2ccccc2C(N)=O)cc1	DRD3 antagonist -80
Cc1ccc(-n2nc3c(N4CCC(C(=O)NC(C)c5ccccc5)CC4)nnc(C)c3c2C)cc1 (stereo not drawn)	none (no result: DRD3 antagonist)
Cc1cc(N2CCN(C)CC2)nc2ccc(NC(=O)c3ccc4c(c3)OCO4)cc12	DRD3 antagonist -76
CCOc1cc(CNCCN2CCOCC2)ccc1OCc1ccccc1Cl	D1 agonist 36.7
O=C(NC(NNc1ccc([N+](=O)[O-])cc1)(C(F)(F)F)C(F)(F)F)c1ccccc1Cl	DRD3 antagonist inconclusive, D1 antag -37.6
O=C(Nc1ccc(Cl)cn1)c1cccc(S(=O)(=O)N2CCCC2)c1	none
COc1ccc(S(=O)(=O)NC2CCN(Cc3ccccc3)CC2)cc1NC(C)=O	none
Cn1c(=O)c2cc(S(=O)(=O)N3CCOCC3)ccc2n(C)c1=O	D1 antag -31
CN(C)CCCNC(=O)N1c2ccccc2C=Cc2ccccc21	DRD3 antagonist -52
CC(CN1CCC(O)CC1)c1ccccc1 (stereo not drawn)	none
CCOC(=O)N1CCC(NC(=O)c2c(C)nn(-c3cccc(C)c3)c2-n2cccc2)CC1	none (no result: DRD3 antagonist)
Cc1cc(C)cc(-n2ccn3c(CC(C)(C)CC(=O)O)nnc3c2=O)c1	none (no result: DRD3 antagonist)
O=C(Nc1cc(Cl)cc(Cl)c1)c1ccc(F)c(S(=O)(=O)N2CCCCCC2)c1	none (no result: DRD3 antagonist)
CCCCCCCCCCCCCCCC(=O)O[C@@H]1[C@@H](O)[C@@H](O)[C@@H]([C@H](NC(=O)[C@@H]2C[C@@H](CCC)CN2C)[C@H](C)Cl)O[C@@H]1SC	none (no result: D1 agonist, DRD3 antagonist, D1 antag, D1 PAM)
Cc1ccc(S(=O)(=O)NC(C)C(=O)OCC(=O)N(C)c2ccccc2)cc1 (stereo not drawn)	D1 antag -31
CCc1ccc2c(CN(C)Cc3ccc(OC(F)F)c(OC)c3)cc(=O)oc2c1	none
COc1ccc(S(=O)(=O)Nc2ccc3oc4ncccc4c(=O)c3c2)cc1OC	none
FC(F)C(F)(F)Oc1cccc(-c2n[nH]c(=S)n2Cc2ccccc2)c1	D1 antag -39.5
Nc1nc(C2CC2)c(Sc2sc(N)nc2C2CC2)s1	D1 antag -49
CCOC(=O)c1cc(C)sc1/N=C/C1C(=O)CC(C)(C)CC1=O	none
O=C(NCc1cccnc1)/C(=C/c1ccc([N+](=O)[O-])cc1)NC(=O)c1ccccc1	DRD3 agonist 31 (no result: D1 agonist, D1 antag, D1 PAM)
COc1cc(Cl)c(C)cc1NC(=O)c1cnn(-c2ccc(F)cc2F)c1C1CCN(C(=O)OC(C)(C)C)CC1	D1 antag -40.5 (no result: DRD3 antagonist)
CC1CC1C(=O)OCC(=O)NC(=O)c1ccc(C(C)(C)C)cc1 (stereo not drawn)	DRD3 agonist 39 (no result: D1 agonist, D1 antag, D1 PAM)
COc1ccc(NC(=O)C(c2cc3ccccc3o2)n2c(=O)c(-c3cc4ccccc4[nH]3)nc3ccccc32)cc1 (stereo not drawn)	none (no result: D1 agonist, D1 antag, D1 PAM)
O=C(Nc1cccc(Cl)c1)C1CCN(S(=O)(=O)Cc2ccccc2)CC1	none (no result: DRD3 antagonist)
COc1ccc(NC(=O)CN(C)CC(=O)N(C)C2(C#N)CCC(C)CC2)cc1 (stereo not drawn)	DRD3 antagonist -50.4
Nc1nc(CN2CCN(Cc3ccccc3)CC2)nc(N2CCCc3ccccc32)n1	none
Brc1ccc(-c2noc(COc3ccc4ccccc4c3)n2)o1	D1 antag -52
CCCS(=O)(=O)NC(=O)C1(C)CCN(C(=O)c2ccc(C#N)cc2)C1 (stereo not drawn)	none (no result: D1 agonist, D1 antag, D1 PAM)
O=C(NC(c1ccc(-c2ccccc2)cc1)c1cnccn1)C1CCN(Cc2ccc(Cl)c(Cl)c2)CC1 (stereo not drawn)	DRD3 antagonist -57 (no result: D1 agonist, D1 antag, D1 PAM)
O=C(CCN1CCOCC1)c1ccc(N2CCCCC2)cc1	DRD3 antagonist -76 (no result: D1 antag)
CN(/N=C/c1ccc(-c2ccc([N+](=O)[O-])cc2)o1)c1ccccc1	D1 agonist 234, D1 antag -67
CC1CCN(C(=O)CN2c3ccc(C(C)C)cc3-c3ccccc3S2(=O)=O)CC1	none (no result: DRD3 antagonist)
CS(=O)(=O)c1ccc(-c2csc(C(O)(c3ccccc3)C(F)(F)F)n2)cc1 (stereo not drawn)	none (no result: D1 agonist, D1 antag, D1 PAM)
COC(=O)c1ccc(NC(=O)Cn2c(=O)oc3ccccc32)cc1	none (no result: DRD3 antagonist)
COc1ccc2cc(C3c4cc(OC)c(OC)cc4CCN3C(=O)c3ccco3)c(=O)[nH]c2c1 (stereo not drawn)	none
Cc1ccc(OCCOCCN2CCN(C)CC2)c([N+](=O)[O-])c1	none
CCc1cccc(C)c1NC(=O)c1cc(S(=O)(=O)N(Cc2ccc(C(=O)OC)cc2)Cc2ccc(OC)c(OC)c2)ccc1F	D1 antag -38 (no result: DRD3 antagonist)
CN(c1ccccc1)S(=O)(=O)c1nnc(NC(=O)c2ccccc2)s1	none (no result: DRD3 antagonist)
CCCNS(=O)(=O)c1ccc(NC(=O)Cc2cccs2)cc1	D1 antag -33
COC(=O)NNC(=S)Nc1cc(OC)ccc1OC	DRD3 antagonist -141
CCCOP(=O)(c1ccc(N(C)C)cc1)C(O)c1cccnc1 (stereo not drawn)	DRD3 agonist 30.2
O=C(Cc1cccc2ccccc12)Nc1c(F)cccc1F	D1 antag -36
CCCN1CCc2c(sc(NC(=O)Cc3ccc(F)cc3)c2C(N)=O)C1	DRD3 antagonist -59
Cc1nn(C)cc1CN(C)C(=O)C1CCC(=O)N(CCc2cccc(F)c2)C1 (stereo not drawn)	none (no result: D1 agonist, D1 antag, D1 PAM)
CCc1nnc(NC(=O)c2cccc(S(=O)(=O)N(C)c3ccccc3)c2)s1	none
CCn1cc(CN2CCC(C(=O)Nc3ccc(Oc4ccccc4F)cc3)CC2)c(C)n1	DRD3 antagonist inconclusive
NC(=O)c1ccccc1N/C=C/C(=O)c1ccc(Cl)cc1	none
O=[N+]([O-])c1ccc(N=Nc2ncc[nH]2)cc1	DRD3 antagonist -111.0
CN(C)Cc1c(O)ccc2cc(-c3nc4ccccc4n3C)c(=O)oc12	none
c1ccc(CCCN2CCN(c3ccccc3)CC2)cc1	DRD3 antagonist -64

High-throughput results as filed in PubChem.
